AMA1 RON2 block – qHTS for Inhibitors of AMA1-RON; Towards Development of Antimalarial Drug Lead: Primary Screen. Plasmodium falciparum AMA1 (3D7) - RON2 peptide interaction. AlphaScreen AMA1-biotinylated RON2 peptide binding. Potency, µM (highest dose often 58.2 µM), for the others: at the top dose activity change, negative = inhibition, usual class: inhibitors. 360,000 tested, 0.2% active;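 also: 0% = vehicle wells and -100% = peptide control; nearly all actives have a fitted effect of over 45% in size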
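AMA1 (3D7) with his tag at 25 nM final met compounds first, then biotinylated RON2 peptide at 25 nM; detection used donor plus acceptor beads, 10 µg/mL apiece, read by AlphaScreen after 30 min at room temperature.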
AmpC detergent – qHTS Inhibitors of AmpC Beta-Lactamase (assay with detergent); Potency, µM (doses to about 114 µM), inactives show at the top dose activity change, negative = inhibition, actives largely listed as inhibitors; AmpC hydrolysis of nitrocefin, absorbance 480 nm, 0.01% Triton; P00811; 370,000 tested, 0.041% active;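 also: 0% = no-compound wells and -100% = no-enzyme wells; nearly all actives have a fitted effect of over 25% in size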
Target sequence (P00811 whole entry, looked up): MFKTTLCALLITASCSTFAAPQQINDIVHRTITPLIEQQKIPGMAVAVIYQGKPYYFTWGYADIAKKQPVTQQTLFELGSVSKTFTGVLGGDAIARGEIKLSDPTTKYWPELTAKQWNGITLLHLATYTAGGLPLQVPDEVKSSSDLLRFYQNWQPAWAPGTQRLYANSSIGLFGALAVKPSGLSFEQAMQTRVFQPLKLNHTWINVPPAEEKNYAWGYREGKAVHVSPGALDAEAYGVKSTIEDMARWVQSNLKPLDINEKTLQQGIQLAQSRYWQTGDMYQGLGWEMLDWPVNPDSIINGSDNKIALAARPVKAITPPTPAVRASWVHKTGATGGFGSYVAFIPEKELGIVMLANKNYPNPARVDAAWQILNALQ
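AmpC (5.3 nM in the dispensed reagent) in 20 mM phosphate pH 7.0 with 0.01% (detergent screen) or 0.0001% Triton X-100 was preincubated with compounds for 15 min at room temperature. Nitrocefin was then added from an 800 uM solution, and hydrolysis was followed at 480 nm.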
Pf growth 48h – Primary qHTS for delayed death inhibitors of the malarial parasite plastid, 48 hour incubation | Potency, µM (titrated, usually from 28.7 µM), inactives show at the top dose activity change, negative = inhibition, actives largely listed as inhibitors | 310,000 tested, 5.9% active | AID 504832, 2011 | P. falciparum luciferase growth in erythrocytes, 48 h
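Luminescence readout; reporter = integrated firefly luciferase in P. falciparum. RBC culture at 2% hematocrit, 0.1% parasitemia final, 37 C/5% CO2; decreased signal taken as growth inhibition.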
Pf growth 96h – Primary qHTS for delayed death inhibitors of the malarial parasite plastid, 96 hour incubation | P. falciparum luciferase reporter growth, 96 h | Potency, µM (highest dose often 28.7 µM), without a hit: at the top dose activity change, negative = inhibition, actives largely listed as inhibitors | 320,000 tested, 6.9% active | AID 504834, 2011
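Readout is luminescence from an integrated firefly luciferase in P. falciparum. Red cells, 2% hematocrit and 0.05% parasitemia final, were cultured with compound through two parasite generations (96 hours) at 37 C, 5% CO2.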
HCV inhibitor – qHTS Assay for Inhibitors of Hepatitis C Virus (HCV). Huh7.5.1 HCVcc-Cre infection, luciferase reporter, 44 h. Potency, µM (top dose mostly 41.8 µM), without a hit: top-dose activity change, negative = inhibition, actives largely listed as inhibitors. AID 651820, 2012. 340,000 tested, 3.4% active
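Infectious HCVcc-Cre (~0.5 moi) was added to cells just after compound, with cells seeded 4 h earlier at 1,000 per well. Luciferase activity after 44 h culture reported infection; substrate was incubated 15 min at room temperature before reading.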
AmpC no deterg – qHTS Inhibitors of AmpC Beta-Lactamase (assay without detergent); Potency, µM (highest dose often 57.1 µM), for the others: at the highest dose activity change, negative = inhibition, actives largely listed as inhibitors; AID 485341, 2010; AmpC nitrocefin hydrolysis, absorbance 480 nm, 0.0001% Triton; 330,000 tested, 0.52% active; P00811;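 also: plate controls were no compound for no effect and no enzyme for full effect; nearly all actives have a fitted effect of over 20% in size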
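AmpC (5.3 nM in the dispensed reagent) in 20 mM phosphate pH 7.0 with 0.01% (detergent screen) or 0.0001% Triton X-100 was preincubated with compounds for 15 min at room temperature. Nitrocefin was then added from an 800 uM solution, and hydrolysis was followed at 480 nm.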
* hit, by the source's call. An excerpt weighted towards active compounds, which were near 11% of everything screened. Calls follow the shape of the dose curve; as a rule, active = well fitted curve in the direction sought with a large enough effect; inconclusive = small, poorly fitted or top-dose-only effect, or another doubt; inactive = no such curve, though single readings can be large; an effect the other way counts as inactive or inconclusive. Unless noted, % is scaled to controls: 0 for no effect and ±100 for the full control effect; potency is read from the fitted curve at half-maximal effect.

Results for O=C(Cc1coc2cc3c(cc12)CCC3)OCc1cc(=O)n2c(n1)sc1ccccc12 ?
AMA1 RON2 block: -19.2%; AmpC detergent: -1.3%; Pf growth 48h: 26.2%; HCV inhibitor: -12.0%; AmpC no deterg: 31.6µM*

What do the screens show for `O=C(Cc1cccs1)NCCN1CCOCC1`?
AMA1 RON2 block: -2.7%; AmpC detergent: inconclusive; Pf growth 48h: -8.1%; Pf growth 96h: 4.15µM*; HCV inhibitor: 31.3%; AmpC no deterg: 1.2%

Results for COc1cnc(-c2ccccn2)nc1Oc1ccc(Cl)cc1 ?
AMA1 RON2 block: 10.0%; AmpC detergent: -12.2%; Pf growth 48h: 0.37µM*; Pf growth 96h: 5.22µM*; HCV inhibitor: inconclusive; AmpC no deterg: 93.3%

Results for CCn1c(C)nc2cc(C(=O)N/N=C/c3ccc(O)c(O)c3O)ccc21 ?
AMA1 RON2 block: 14.1µM*; AmpC detergent: 1.6%; Pf growth 48h: 8.6%; Pf growth 96h: 52.5%; HCV inhibitor: -14.1%; AmpC no deterg: -1.1%

What do the screens show for `COc1ccc(CC(=O)N2CCN=C2SCc2cccc([N+](=O)[O-])c2)cc1`?
AMA1 RON2 block: -21.2%; AmpC detergent: -2.1%; Pf growth 48h: 10.4µM*; Pf growth 96h: inconclusive; HCV inhibitor: -26.5%; AmpC no deterg: -2.8%

Results for COc1cc(/C=C(\C#N)c2ccccn2)ccc1OCc1ccccc1Cl ?
AMA1 RON2 block: -0.6%; AmpC detergent: 1.3%; Pf growth 48h: 1.85µM*; Pf growth 96h: 2.33µM*; HCV inhibitor: inconclusive; AmpC no deterg: -17.2%

How did CCOc1cccc2sc(N(Cc3cccnc3)C(=O)c3ccco3)nc12 do in these assays?
AmpC detergent: -0.3%

What do the screens show for `CC(NC(=O)Nc1ccc([N+](=O)[O-])cc1)C(c1cccs1)N1CCCC1` (stereo not drawn)?
AMA1 RON2 block: 7.9%; AmpC detergent: inconclusive; Pf growth 48h: inconclusive; Pf growth 96h: 9.28µM*; HCV inhibitor: 1.5%; AmpC no deterg: -17.2%

What do the screens show for `CC(=O)N1C(=O)N(C)C2C1N(C)C(=O)N2C(C)=O` (stereo not drawn)?
AmpC detergent: -1.7%; Pf growth 48h: 0.8%; Pf growth 96h: inconclusive; AmpC no deterg: -3.6%

How did c1ccc(C(CN2CCOCC2)c2ccccc2)cc1 do in these assays?
AMA1 RON2 block: -11.7%; AmpC detergent: -17.4%; Pf growth 48h: 0.0%; Pf growth 96h: 8.28µM*; HCV inhibitor: 16.8%; AmpC no deterg: 9.8%

Results for CN(C)c1ccc(NC(=S)c2ccccn2)cc1 ?
AMA1 RON2 block: 14.1µM*; AmpC detergent: -10.3%; Pf growth 48h: -54.6%; Pf growth 96h: -19.9%; HCV inhibitor: 11.4%; AmpC no deterg: -30.2%

Results for CCN(CC)CCCOC(=O)C(OC(C)C)(c1ccccc1)c1ccccc1 ?
AMA1 RON2 block: -2.1%; AmpC detergent: -5.1%; Pf growth 48h: inconclusive; Pf growth 96h: 26.7%; HCV inhibitor: 7.08µM*; AmpC no deterg: 85.3%

What do the screens show for `Cc1cc(C)cc(NC(=O)c2cc(S(=O)(=O)N3CCc4ccccc43)cn2C)c1`?
AmpC detergent: 4.9%

How did CC(C)(C)NC(=O)C(=O)NNC(=O)c1cccc(Br)c1 do in these assays?
AMA1 RON2 block: 25.9%; AmpC detergent: -10.0%; Pf growth 48h: 63.5%; Pf growth 96h: 2.08µM*; HCV inhibitor: -15.5%; AmpC no deterg: -6.9%

Results for CCOc1cc(/C=C(/C#N)c2nc3ccccc3[nH]2)ccc1Oc1ccc([N+](=O)[O-])cn1 ?
AMA1 RON2 block: 30.4%; AmpC detergent: 1.6%; Pf growth 48h: inconclusive; Pf growth 96h: 2.33µM*; HCV inhibitor: inconclusive; AmpC no deterg: -29.1%

How did CC(C)C[C@@H](CN(N=O)[C@@H](Cc1ccccc1)CN(C)N=O)N(CCc1ccccc1)N=O do in these assays?
AMA1 RON2 block: -3.3%; AmpC detergent: -2.9%; Pf growth 48h: inconclusive; Pf growth 96h: inconclusive; HCV inhibitor: -18.2%; AmpC no deterg: -3.2%

Results for O=C(O)c1ccc(NC(=O)c2ccc(Br)c(S(=O)(=O)N3CCCC3)c2)cc1 ?
AmpC detergent: 1.5%

How did N#CCC(=O)Nc1ccc(C(=O)OC(C(=O)Nc2cc(C(F)(F)F)ccc2Cl)c2ccccc2)cc1 (stereo not drawn) do in these assays?
AMA1 RON2 block: -6.6%; AmpC detergent: 0.0%; Pf growth 48h: inconclusive; Pf growth 96h: inconclusive; HCV inhibitor: -38.9%; AmpC no deterg: 7.08µM*

Results for CCOC(=O)c1ccc(NC(=O)CSc2nnnn2C2CCCCC2)cc1 ?
AMA1 RON2 block: 5.7%; AmpC detergent: 2.4%; Pf growth 48h: 7.4%; Pf growth 96h: 294.3%; HCV inhibitor: 11.3%; AmpC no deterg: -18.6%

Results for COc1ccc(NS(=O)(=O)c2cc(NC(=O)/C=C/c3cc(OC)ccc3OC)ccc2N2CCCCC2)cc1 ?
AMA1 RON2 block: 5.1%; AmpC detergent: inconclusive; Pf growth 48h: 4.15µM*; Pf growth 96h: 2.62µM*; HCV inhibitor: -25.7%; AmpC no deterg: -35.3%

What do the screens show for `COc1ccc(C2C(=O)N(C3CCC(C)CC3)CC(=O)N2Cc2ccc(C)cc2)cc1OC` (stereo not drawn)?
AmpC detergent: -5.6%

How did COc1ccc(C[C@H]2COC(=O)[C@@H]2Cc2ccc(OC3OC(CO)C(O)C(O)C3O)c(OC)c2)cc1OC (stereo partly drawn) do in these assays?
AMA1 RON2 block: -1.3%; AmpC detergent: -13.8%; Pf growth 48h: -6.6%; Pf growth 96h: -8.8%; HCV inhibitor: 7.08µM*; AmpC no deterg: -11.3%

Results for COc1ccc(C2=NN(CCC(=O)NCCc3ccccc3)C(=O)CC2)cc1 ?
AmpC detergent: 4.4%

Results for Cc1c(Cl)cccc1NC(=O)c1cc(-c2ccccc2O)n[nH]1 ?
AMA1 RON2 block: -20.9%; AmpC detergent: -9.5%; Pf growth 96h: inconclusive; HCV inhibitor: inconclusive; AmpC no deterg: -37.8%

How did CCOC(=O)c1c(C)[nH]c(C)c1C(=O)CSc1nc2ccccc2c(=O)n1-c1ccccc1C do in these assays?
AMA1 RON2 block: -27.6%; AmpC detergent: -10.6%; Pf growth 48h: 10.4µM*; Pf growth 96h: inconclusive; HCV inhibitor: inconclusive; AmpC no deterg: -7.5%
